# Reference: PubChem BioAssay (Tox21)
# “And” between values parts separate entries of the source, which are not always exact repeats. Equal entries are not always repeated. Results filed as inconclusive are left out. A call without a number means that no potency is given here. Unmarked numbers belong to inactive results. The source made the active and inactive calls. Calls come from the whole dose curve; as a rule, active = well fitted cell-killing curve with a large enough effect in the repeat runs; inconclusive = weak or mixed curves, or effect the other way; inactive = flat fitted curve, though single readings scatter.
# Legend:
# [1] = cAMP Responsive Elements (CRE) small molecule antagonists, cell-based qHTS assay: qHTS cell viability counter screen (AID 2060913); note: nearly all actives have a fitted effect of over 40% in size
# Summary of the method: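 HEK293T CRE-bla, 2,000 cells/well, 18 h preincubation; cpd in DMSO + NKH477 0.25 uM final, 3 h 37 C/5% CO2; LiveBLAzer 2 h RT, then CellTiter-Glo 30 min RT, luminescence.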
# [2] = cAMP Responsive Elements (CRE) small molecule agonists, cell-based qHTS assay: qHTS cell viability counter screen (AID 2060914);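 note: viability read after 3 h of compound exposure; nearly all actives have a fitted effect of over 50% in size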
# Summary of the method: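 Cells are seeded and incubated 18 h, treated with compounds in DMSO for 3 h, read for the bla reporter, then given CellTiter-Glo; luminescence is measured after 30 min at room temperature.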
# Potency is the fitted concentration of half-maximal effect.
Compound,Potency [1],Potency [2],"viability change, negative = cytotoxic [1]","activity change, negative = cytotoxicity [2]"
O=C(O)CCC(=O)Nc1ccc(S(=O)(=O)Nc2nccs2)cc1,inactive,inactive,,
Nc1nc(-c2ccccc2)c(Br)c(=O)[nH]1,inactive,inactive,,
O=C(OCC1(COC(=O)c2cccnc2)CCCC(COC(=O)c2cccnc2)(COC(=O)c2cccnc2)C1O)c1cccnc1,inactive,inactive,,
CC(C)(C)C(=O)Oc1ccc(S(=O)(=O)Nc2ccccc2C(=O)NCC(=O)O)cc1,inactive,inactive,,
CCC(C)SSC(C)CC (configuration not stated),inactive,inactive,,
Nc1cc([N+](=O)[O-])cc(Cl)c1O,inactive,inactive,,
CCCCCC(C)OC(=O)COc1ccc(Cl)c2cccnc12 (configuration not stated),inactive,inactive,,
CCOC(=O)/C=C/C(=O)O,inactive,inactive,,
CC1=C(C=O)C(C)(C)CCC1,inactive,inactive,,
O=c1[nH]c2cc(C(F)(F)F)c(N3CCOCC3)cc2n(CP(=O)(O)O)c1=O,inactive,inactive,,
O=C(O)CN1C(=O)c2cccc3cccc(c23)C1=O,inactive,inactive,,
C=CC(=O)OCCOCCOCC,inactive,inactive,,
CSCCC=O,inactive,inactive,,
O=C(O)Cc1ccc2c(c1)C(=O)c1ccccc1CO2,inactive,inactive,,
C=C[C@H]1CN2CC[C@H]1C[C@@H]2[C@@H](O)c1ccnc2ccc(OC)cc12,inactive,inactive,,
C=C(C)C(=O)OCCCC,inactive,inactive,,
CC(C)c1ccccc1O,inactive,inactive,,
Cc1cc(CC(=O)O)n(C)c1C(=O)c1ccc(Cl)cc1,inactive,inactive,,
CC(=O)OC1CCCCC1,inactive,inactive,,
CC(=O)OCC(=O)[C@@]12N=C(C)O[C@@H]1C[C@H]1[C@@H]3CCC4=CC(=O)C=C[C@]4(C)[C@H]3[C@@H](O)C[C@@]12C,inactive,inactive,,
O=C[C@H](O)[C@H](O)[C@H](O)CO,inactive,inactive,,
CCN(CC)CCCC(C)Nc1c2ccc(Cl)cc2nc2ccc(OC)cc12 (configuration not stated),inactive,inactive,,
NC(=O)Nc1ccc(Cl)c(Cl)c1,inactive,inactive,,

Compound,Potency [1],Potency [2],"viability change, negative = cytotoxic [1]","activity change, negative = cytotoxicity [2]"
CCCCOC(=O)C(C)O (configuration not stated),inactive,inactive,,
COc1ccc(S(=O)(=O)N2c3ccc(Cl)cc3[C@@](O)(c3ccccc3Cl)[C@H]2C(=O)N2CCC[C@@H]2C(N)=O)cc1OC,inactive,inactive,,
CCCCC1(COC(=O)CCC(=O)O)C(=O)N(c2ccccc2)N(c2ccccc2)C1=O,inactive,inactive,,
COCc1ccc(COC)cc1,inactive,inactive,,
C[n+]1cc2c3c(ccc2c2ccc4cc5c(cc4c21)OCO5)OCO3,3.66 µM (active),3.26 µM (active),,
CC(C)(C)c1ccc(-c2ccc(C(C)(C)C)cc2)cc1,inactive,inactive,,
CCN1CCCC1=O,inactive,inactive,,
Cc1ccc(Cl)cc1N,inactive,inactive,,
Oc1cc(O)c(Cl)cc1Cl,inactive,inactive,,
O=C(c1ccc(O)cc1)c1ccc(O)cc1,inactive,inactive,,
CCCCCCCC[N+](CCCCCCCC)(CCCCCCCC)CCCCCCCC,19.3 µM (active),30.6 µM (active),,
CC(C)(c1cc(Br)c(OCC(Br)CBr)c(Br)c1)c1cc(Br)c(OCC(Br)CBr)c(Br)c1 (configuration not stated),inactive,inactive,,
CC(C)(C)c1ccc(S)cc1,inactive,inactive,,
Cc1ccc(O)cn1,inactive,inactive,,
CCOC(=O)[C@H](CCc1ccccc1)N[C@@H](C)C(=O)N1[C@H](C(=O)O)C[C@@H]2CCC[C@@H]21,inactive,inactive,,
OC(CCN1CCCC1)(c1ccccc1)C1CCCCC1 (configuration not stated),inactive,inactive,,
CCS(=O)(=O)CCn1c([N+](=O)[O-])cnc1C,inactive,inactive,,
C=CC1CC2C=CC1C2 (configuration not stated),inactive,inactive,,
CC1=NN(c2cc(Cl)c(S(=O)(=O)O)cc2Cl)C(=O)C1N=Nc1ccc(S(=O)(=O)O)cc1 (configuration not stated),inactive,2.43 µM (active),,
O=S(=O)(O)c1ccc2cc(O)ccc2c1,inactive,inactive,,
C/C(=C\c1ccc(C(=O)O)cc1)c1ccc2c(c1)C(C)(C)CCC2(C)C,inactive,inactive,,
CC(C)[C@@H]1CC[C@@H](C)C[C@H]1O,inactive,inactive,,
O=C(NCc1ncc(C(F)(F)F)cc1Cl)c1c(Cl)cccc1Cl,inactive,inactive,,

Compound,Potency [1],Potency [2],"viability change, negative = cytotoxic [1]","activity change, negative = cytotoxicity [2]"
C(=C\c1ccccc1)/c1ccccc1,inactive,inactive,,
Cc1ccccc1C(OCCN(C)C)c1ccccc1 (configuration not stated),inactive,inactive,,
CC1(C)CC(N)CC(C)(C)N1,inactive,inactive,,
O=C(NS(=O)(=O)/C=C/c1cccs1)c1ccc(F)cc1Br,inactive,inactive,,
CCCCNC(=O)NS(=O)(=O)c1ccc(N)cc1,inactive,inactive,,
CC(C)(CO)[N+](=O)[O-],inactive,inactive,,
CC(COCC(C)OC(=O)c1ccccc1)OC(=O)c1ccccc1 (configuration not stated),inactive,inactive,,
N#CSc1ccc(N)c([N+](=O)[O-])c1,inactive,inactive,,
CC(=O)N(CC(O)CO)c1c(I)c(C(=O)NCC(O)CO)c(I)c(C(=O)NCC(O)CO)c1I (configuration not stated),inactive,inactive,,
CC(C)NCCCC1(C(N)=O)c2ccccc2-c2ccccc21,inactive,inactive,,
COC(=O)c1ccc(C)cc1C1=NC(C)(C(C)C)C(=O)N1 (configuration not stated),inactive,inactive,,
C#CC(C)(CC)OC(=O)c1ccccc1C(=O)O (configuration not stated),inactive,inactive,,
CCCCCCCCCC(C)C=O (configuration not stated),inactive,inactive,,
CC[N+](C)(CC)CCOC(=O)C(O)(c1ccccc1)C1CCCCC1 (configuration not stated),inactive,inactive,,
CC(Oc1cc(Cl)ccc1Cl)C(=O)O (configuration not stated),inactive,inactive,,
Cc1[nH]nc2c1N=C(c1ccccc1Cl)c1cc([N+](=O)[O-])ccc1N2,inactive,inactive,,
CCN(CC)c1ccc(C=O)cc1,inactive,inactive,,
c1ccc2cc(Nc3ccc(Nc4ccc5ccccc5c4)cc3)ccc2c1,inactive,inactive,,
CC1(C)C(=O)N(CO)C(=O)N1CO,inactive,inactive,,
OCCN1CCN(CCCN2c3ccccc3C=Cc3ccccc32)CC1,inactive,inactive,,
CCCCCCCCCCO,inactive,inactive,,
COc1cc(NC(C)CCCN)c2ncccc2c1 (configuration not stated),inactive,inactive,,
Cc1nc(C2CCCCC2)c(-c2ccc(S(N)(=O)=O)c(F)c2)o1,inactive,inactive,,

Compound,Potency [1],Potency [2],"viability change, negative = cytotoxic [1]","activity change, negative = cytotoxicity [2]"
NS(=O)(=O)c1cc(C(=O)NN2C[C@H]3[C@H]4CCC(C4)[C@H]3C2)ccc1Cl,inactive,inactive,,
COc1ccc(-c2coc3cc(O)ccc3c2=O)cc1,inactive,inactive,,
NCCN,inactive,inactive,,
COc1cc([C@H]2Oc3cc([C@H]4Oc5cc(O)cc(O)c5C(=O)[C@@H]4O)ccc3O[C@@H]2CO)ccc1O,inactive,inactive,,
CC(C)C(=O)Nc1ccc([N+](=O)[O-])c(C(F)(F)F)c1,inactive,inactive,,
NC(=O)c1cccnc1,inactive,inactive,,
O=C(O)CCC(=O)OC[C@@H](NC(=O)C(Cl)Cl)[C@H](O)c1ccc([N+](=O)[O-])cc1,inactive,inactive,,
CC(C)(CO)CO,inactive,inactive,,
CC(C)(C(=O)O)c1ccc(C(O)CCCN2CCC(C(O)(c3ccccc3)c3ccccc3)CC2)cc1 (configuration not stated),inactive,inactive,,
O=Cc1ccccc1S(=O)(=O)O,inactive,inactive,,
CCN(CC)C(=O)/C(C#N)=C/c1cc(O)c(O)c([N+](=O)[O-])c1,inactive,inactive,,
CCCCCSCCCCC,inactive,inactive,,
OCCOCCOCCOCCO,inactive,inactive,,
C[C@]1(Cn2ccnn2)[C@H](C(=O)O)N2C(=O)C[C@H]2S1(=O)=O,inactive,inactive,,
CCCCOc1ccc(N)cc1,inactive,inactive,,
CC(=O)OCC(=O)[C@@]1(O)CC[C@H]2[C@@H]3CCC4=CC(=O)C=C[C@]4(C)[C@@]3(F)[C@@H](O)C[C@@]21C,inactive,inactive,,
NCc1ccco1,inactive,inactive,,
CCCCCC/C(C=O)=C\c1ccccc1,inactive,inactive,,
CCN(CCO)CCCC(C)Nc1ccnc2cc(Cl)ccc12 (configuration not stated),,,24.8% [at 8.39 µM],-9.15% [at 8.39 µM]
CC(C)(C#N)Nc1nc(Cl)nc(NC2CC2)n1,inactive,inactive,,
O=C(CO)[C@@H](O)[C@H](O)[C@H](O)CO,inactive,inactive,,
CC1=C(/C=C/C(C)=C/C=C/C(C)=C/C(=O)O)C(C)(C)CCC1,inactive,inactive,,
COC(=O)/C=C\C(=O)OC,inactive,inactive,,

Compound,Potency [1],Potency [2],"viability change, negative = cytotoxic [1]","activity change, negative = cytotoxicity [2]"
NC=O,inactive,inactive,,
CC1(C)CCC[C@]2(C)[C@H]3CCO[C@]3(C)CC[C@@H]12,inactive,inactive,,
CCCCC(=O)O[C@]1(C(=O)CO)[C@@H](C)C[C@H]2[C@@H]3CCC4=CC(=O)C=C[C@]4(C)[C@@]3(F)[C@@H](O)C[C@@]21C,inactive,inactive,,
NCCCN1CCN(CCCN)CC1,inactive,inactive,,
C=C(C)[C@@H]1CC=C(C)CC1,inactive,inactive,,
Nc1cccc(N)c1,inactive,inactive,,
O=C(c1ccccc1)c1ccccc1,inactive,inactive,,
O=C1c2c(O)cccc2Cc2cccc(O)c21,inactive,inactive,,
CC(=O)OC(C)C,inactive,inactive,,
Nc1c2c(nc3ccccc13)CCCC2O (configuration not stated),inactive,inactive,,
CCCN1C=CN(C)C1,inactive,inactive,,
COc1ccc(C2CNC(=O)C2)cc1OC1CCCC1 (configuration not stated),inactive,inactive,,
CCCCCCCCCCCCCCCC(=O)OC/C=C(C)/C=C/C=C(C)/C=C/C1=C(C)CCCC1(C)C,inactive,inactive,,
CCCCCCCCCCCCC1CO1 (configuration not stated),inactive,inactive,,
CN(C)CCCN1c2ccccc2CCc2ccccc21,inactive,inactive,,
NCCCN1CCOCC1,inactive,inactive,,
O=S(=O)(O)CCN1CCN(CCO)CC1,inactive,inactive,,
CCCCC(CC)COCCC#N (configuration not stated),inactive,inactive,,
CC(C)CCCCCCc1ccc(O)cc1,55.4 µM (active) and 27.3 µM (active),55.4 µM (active) and 30.6 µM (active),,
